TLR4 MyD88 comp: blocks binding of human TLR4 to MyD88. O00206+Q99836. HeLa CL3-4 TLR4/MyD88 BLA complementation, FRET ratio. inhibition, % at 8.4 µM. 200,000 tested, 0.18% active; in the data active means inhibition above about 25%;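 further: 0% = vehicle and 100% = reference inhibitor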
TLR9-MyD88 inh: inhibitors of human TLR9-MyD88 binding; inhibition, % at 4.98 µM; AID 504734; 340,000 tested, 0.21% active; Q9NR96+Q99836; CHO BLA complementation TLR9-MyD88, CCF4 FRET ratio;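 active means inhibition above the mean over all tested compounds plus 3 SD, cut at about 21% in these data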;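 further: 0% = DMSO only wells and 100% = clavulanate BLA inhibitor control wells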
NOD2 RIPK2 PPI: inhibitors of human NOD2-RIPK2 interaction. CHO BLA complementation NOD2-RIPK2, CCF4 ratio. inhibition, % at 4.98 µM. 360,000 tested, 0.38% active. AID 624267; in the data active means inhibition above about 21%;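 further: 0% = vehicle only and 100% = reference blocker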
Mcl1-Noxa inh: disrupts binding of human Mcl-1 to Noxa peptide; Q07820; TR-FRET Mcl-1/Noxa peptide binding, 2 h; inhibition, % at 21.7 µM; 220,000 tested, 1.5% active; AID 1022;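 active means compounds that cut the protein-peptide binding signal by more than 50% relative to plate controls in a single-dose test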;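 further: His-tagged Mcl-1 with rhodamine Noxa BH3 peptide and terbium anti-His antibody; 0% = Mcl-1 plus Noxa peptide wells and 100% = peptide-only wells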
Mcl-1 Bim block: disrupts Bim peptide binding to human Mcl-1; inhibition, % at 10 µM; Bead-based flow cytometry, Bim peptide-Mcl-1 binding; 190,000 tested, 0.1% active; Q07820; in the data active means inhibition above about 40%;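 further: 0% = no compound tracer wells and 100% = peptide blocker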
Mcl1 Bid PPI: Mcl-1/Bid interaction inhibition. Q07820. TR-FRET Mcl-1/Bid-Dy647 peptide binding, 1536-well. inhibition, % at 21.7 µM. 220,000 tested, 0.97% active. AID 1021;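 active means compounds that cut the binding signal by more than half at the single screening dose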;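 further: His-tagged Mcl-1 with europium anti-His antibody binding Bid BH3 peptide; 0% = Mcl-1 plus peptide wells and 100% = peptide-only wells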
* marks the source's active call; other numbers are inactive results; . = no result shown. Compounds with a hit are over-represented: about 1.8% of the library has one in this group of screens.

SMILES	TLR4 MyD88 comp	TLR9-MyD88 inh	NOD2 RIPK2 PPI	Mcl1-Noxa inh	Mcl-1 Bim block	Mcl1 Bid PPI
Clc1ccc(OCCN2CCCCC2)c(Cl)c1	-6.1	-4.1	3.2	34.6	2.0	75.5*
CC(=O)Nc1ccc(NC(=O)CSc2ccc3nnc(-c4cccnc4)n3n2)cc1	.	2.7	-0.2	.	.	.
CCC(C)(C)NC(=O)c1ccc2c(c1)N(CC(=O)N1CCCC1)C(=O)C(C)(C)O2	.	-3.5	0.3	.	.	.
O=C(Nc1ccc2nc(-c3ccc4nc[nH]c4c3)[nH]c2c1)c1cccs1	15.3	-11.4	0.1	79.5*	21.0	-6.1
O=C(O)CC(SCc1ccc(C(=O)O)o1)C(=O)O (stereo not drawn)	-4.8	-8.3	0.8	13.9	-4.0	52.6*
COC(=O)C[C@H]1CC[C@H](NC(=O)c2cccc(F)c2)[C@@H](CO)O1	.	.	2.5	.	.	.
COc1cc2c(cc1NC(=S)NC(=O)/C=C/c1ccc(OC)c(OC)c1)oc1ccccc12	-15.2	-4.9	4.6	47.4	1.0	62.2*
CC(C)(C)n1nnnc1C(c1cccc(C#N)c1)N1CCCCCC1 (stereo not drawn)	-2.1	7.0	-21.5	-2.7	1.0	-2.5
O=C(NNC(=O)c1ccccc1[N+](=O)[O-])c1ccc(NC(=O)c2ccccc2)cc1	.	-1.2	-2.7	.	.	.
O=C(N/N=C/c1ccc(O)cc1)c1cccc(N/N=C/c2ccc(O)cc2)c1	.	2.4	-2.7	79.6*	.	-31.0
COc1cccc(/C=N/NC(=O)C(=O)N2CCCCCC2)c1O	.	15.4	0.3	.	.	.
CC(C)C(NC(=O)c1ccc(F)cc1)C(=O)NCC1CCCO1 (stereo not drawn)	.	6.3	-4.5	-0.5	.	-15.6
CCN(CC)c1ccc(/C=N/NC(=O)Cc2nnc(NC(=O)Nc3ccccc3)s2)cc1	1.9	-1.6	4.3	72.5*	-12.0	-67.4
Cn1c2c(c(=O)n(C)c1=O)C1c3cc(Cl)ccc3OCC1CO2 (stereo not drawn)	12.5	5.4	-8.7	2.4	0.0	96.4*
CN1CCC(N(C)S(=O)(=O)c2ccc(C(C)(C)C)cc2)CC1	.	-7.2	-7.0	.	.	.
COc1ccc(C(c2c(O)cc(C)oc2=O)c2c(O)cc(C)oc2=O)cc1	-22.6	4.7	-3.7	76.2*	0.0	20.2
Cc1nccc2oc(=O)c(NC(=O)c3ccc(Cl)cc3)cc12	5.8	-12.4	-5.8	9.7	-2.0	-0.4
CCOc1ccc(C(=O)CCC(=O)Nc2ccc(C)c(S(=O)(=O)N3CCCCC3)c2)cc1	.	-7.2	1.0	.	.	.
COC(=O)c1ccccc1S(=O)(=O)N1CCC(C(=O)OC(C)C(=O)N(C)Cc2ccccc2)CC1 (stereo not drawn)	.	4.1	-0.9	.	.	.
O=C(O)c1ccc(Oc2ccccc2)o1	.	-1.3	-4.2	6.8	.	9.6
CC(C)CNC(=O)CSc1nc2scc(-c3ccccc3)c2c(=O)[nH]1	-6.0	9.4	-3.6	53.5*	0.0	-73.1
O=C1Nc2cc(C(=O)NCCCN3CCCC3)ccc2S/C1=C/c1ccccc1F	.	-2.9	-16.8	.	.	.
COC(=O)c1ccc(CNC(=O)c2c3c(nc4ccccc24)CCN(Cc2ccccc2)C3)cc1	-0.2	-3.6	5.7	26.2	-4.0	94.0*
COc1cccc(-c2nc(N3CCN(C)CC3)c3ccccc3n2)c1O	.	3.7	-4.4	68.1*	.	-54.1
C[C@H]1CN([C@@H](C)CO)C(=O)CCCn2cc(nn2)CO[C@@H]1CN(C)C(=O)OCc1ccccc1	.	.	-3.0	.	.	.
SMILES	TLR4 MyD88 comp	TLR9-MyD88 inh	NOD2 RIPK2 PPI	Mcl1-Noxa inh	Mcl-1 Bim block	Mcl1 Bid PPI
CC(C(=O)NCCSCc1cccc(Cl)c1)N(c1ccccc1)S(C)(=O)=O (stereo not drawn)	.	-5.3	9.6	.	.	.
Cc1nnc(-c2cccc(Br)c2)c2cn(-c3ccc(Br)cc3)nc12	-3.4	5.7	3.3	15.5	-1.0	56.1*
Cc1cc(/C=C2\SC(=S)N(C)C2=O)c(C)n1-c1ccc(O)cc1	.	4.9	5.3	-8.4	.	-51.0
CN1CCN(Cc2cccc3ncccc23)CC1CCO (stereo not drawn)	.	-1.3	-2.5	.	.	.
CCN1CCN(C(=O)CN(c2ccc(F)cc2)S(=O)(=O)c2ccc(OC)c(OC)c2)CC1	.	0.8	-1.1	.	.	.
COc1cc(C(=O)Nc2ccc(N(C)C)cc2)c([N+](=O)[O-])cc1OC	-25.0	12.4	1.2	69.2*	1.0	-27.4
CCN=C1SC(C(=O)Nc2ccc(OC)cc2)CC(=O)N1CC (stereo not drawn)	-25.9	-6.9	-4.5	64.3*	0.0	-18.9
CC(C)=C1C(=O)NN(c2cccc(Cl)c2)C1=O	11.5	7.7	5.1	19.3	-7.0	-38.2
CCOCCCNC(=O)c1c[nH]c2ccc(S(=O)(=O)Nc3cccc(OC)c3)cc2c1=O	11.4	0.0	-11.5	39.4	0.0	55.7*
O=C1Nc2ccccc2/C1=N/N=C/c1ccc(-c2ccc([N+](=O)[O-])cc2)o1	-3.9	-12.1	3.0	79.8*	10.0	88.6*
COCCCNc1ncnc2c1sc1nc(-c3ccco3)c3c(c12)CC(C)(C)OC3	.	-7.8	-1.4	32.5	.	-6.1
O=C(CSc1nc(=O)n2ccccc2n1)NC1CCCCC1	.	3.0	2.8	.	.	.
Cc1ccc2nc(-c3ccc(N4C(=NC(=O)CCC(=O)O)SC5CS(=O)(=O)CC54)cc3)sc2c1 (stereo not drawn)	3.0	-8.7	2.7	54.6*	-6.0	-10.6
Cc1cc(C)c2cc(C#N)c(NCCNC(=O)c3cccnc3)nc2c1	.	.	-17.8	.	.	.
COC(=O)C1=CN(CC2CCCO2)C=C(C(=O)OC)C1c1ccsc1 (stereo not drawn)	-7.4	1.4	4.4	0.4	0.0	95.5*
CC[C@H](CO)Oc1cc(NCc2cccc(N)c2)c2ncn(C(C)C)c2c1	.	.	0.0	.	.	.
Cc1ccc(-n2c3c(c(=O)[nH]c2=O)C(NS(=O)(=O)c2ccc(Cl)cc2)(C(F)(F)F)C(=O)N3)cc1 (stereo not drawn)	1.4	-15.6	3.5	54.5*	-5.0	-55.0
CCCCSc1cc(C)nc(N)n1	.	-1.4	-14.4	36.6	.	78.8*
NC(=O)c1nsc(C(=O)N(CC(=O)NCc2ccccc2)c2ccc(F)cc2)c1N	.	-2.6	-3.4	.	.	.
Cc1cccn2c(=O)c(C=O)c(Cl)nc12	.	1.2	7.2	-7.2	.	50.6*
O=C(O)COc1ccccc1O	-4.6	1.9	-6.3	52.0*	-2.0	-18.7
C/C(=C\c1ccco1)C1C(C#N)=C(N)Oc2n[nH]c(-c3ccccc3)c21 (stereo not drawn)	-16.1	-5.5	-5.4	69.2*	2.0	4.8

Source: PubChem BioAssay (several laboratories)
